For ten molecules, outcome and Potency results are on record in PubChem BioAssay (Tox21).

Molecules are shown by their SMILES. Where “and” joins values, the source holds several entries; their conditions need not be identical. Identical values can stand only once. Results filed as inconclusive are left out. More than one record can exist for a structure, and the calls need not agree. Calls of active or inactive are those of the source. Unless noted, calls follow the shape of the dose curve; as a rule, active = well fitted curve in the direction sought with a large enough effect in the repeat runs; inconclusive = weak or mixed curves; inactive = no such curve, though single readings can be large; an effect the other way counts as inactive or inconclusive.

A short description of test [1]: qHTS assay to identify small molecule agonists of the vitamin D receptor (VDR) signaling pathway - cell viability counter screen (AID 743224). Also: series mostly up to about 63 µM; nearly all actives have a fitted effect of over 50% in size. The procedure, abridged:
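CellTiter-Glo viability readout on VDR-bla cells, measured after 16 h of compound treatment at 37C in the same wells.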

Test [2] is described as follows: qHTS assay to identify small molecule antagonists of the vitamin D receptor (VDR) signaling pathway - cell viability counter screen (AID 743225). Also: nearly all actives have a fitted effect of over 50% in size. In short, it runs like this:
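Cytotoxicity counter screen read by CellTiter-Glo luminescence (30 min, room temperature) in the same wells as the VDR-bla antagonist readout. HEK 293T VDR-UAS-bla cells had 16 h at 37C with compound and 3 nM (final) 1-alpha,25-dihydroxyvitamin D3, then 2 h with FRET substrate.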
On the technique in general: qHTS replaces the single test concentration by a dilution series.

Test [3] in a line: qHTS assay to identify small molecule agonists of the NFkB signaling pathway (AID 1159509; active = well fitted curve in the direction sought with a large enough effect in the signal ratio in the repeat runs, not every such curve was filed as active; the % refers to the signal ratio; also: series mostly up to about 61 µM). The procedure, abridged: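 Beta-lactamase reporter assay run in quantitative high-throughput format on an NF-kB-responsive ME-180 line, with 5 hr compound treatment and a FRET-based blue/green fluorescence readout.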
The nature of test [4]: qHTS assay to identify small molecule agonists of the NFkB signaling pathway - cell viability counter screen (AID 1159515; calls by dose curve; also: series mostly up to about 61 µM; nearly all actives have a fitted effect of over 55% in size). In short, it runs like this:
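Tox21 library compounds were tested for cytotoxicity against NFkB-bla ME-180 cells during a 5 hr exposure at 37 C. CellTiter-Glo luminescence served as the viability read-out.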

A short description of test [5]: qHTS assay to identify small molecule agonists of the endoplasmic reticulum stress response signaling pathway (AID 1159516; active = well fitted activation curve with a large enough effect in the signal ratio in the repeat runs, not every such curve was filed as active; the % refers to the signal ratio). In short, it runs like this:
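Fluorescence at 460 and 530 nm (405 nm excitation) reports beta-lactamase from an ER stress response element in HeLa cells treated 5 hr at 37 C.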

Test [6] in a line: qHTS assay to identify small molecule agonists of the endoplasmic reticulum stress response signaling pathway - cell viability counter screen (AID 1159517; calls by dose curve; also: nearly all actives have a fitted effect of over 50% in size; also: potency is read from the fitted curve at half-maximal effect). The procedure, abridged:
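Steps: seed 1,500 ESRE-bla HeLa cells per well; incubate overnight at 37 C, 5% CO2; add compounds in DMSO for 5 hr; run FRET substrate 2 hr RT; add CellTiter-Glo, wait 30 min, read luminescence.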

A short description of test [7]: qHTS assay to identify small molecule antagonists of the retinoid-related orphan receptor gamma (ROR-gamma) signaling pathway - cell viability counter screen (AID 1159520). Also: nearly all actives have a fitted effect of over 50% in size. The procedure, abridged: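 Tet-on ROR gamma CHO cells were given compounds for 2 hr, then doxycycline hyclate at 1 uM final, and incubated 16 hr at 37 C. Viability was measured as ATP content by CellTiter-Glo luminescence.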

Test [8] concerns the target Nuclear receptor ROR-gamma (Homo sapiens) (UniProt P51449). In words: qHTS assay to identify small molecule antagonists of the retinoid-related orphan receptor gamma (ROR-gamma) signaling pathway (AID 1159521). The procedure, abridged:
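Antagonist read-out: drop in luminescence (ONE-Glo) from an RORE-LUC reporter in CHO cells with doxycycline-inducible ROR-gamma; 2 hr compound pretreatment, 1 uM doxycycline, 16 hr incubation at 37 C.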

A short description of test [9]: qHTS assay to identify small molecule agonists of the AP-1 signaling pathway - cell viability counter screen (AID 1159525; calls by dose curve; also: nearly all actives have a fitted effect of over 55% in size). In short, it runs like this:
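Same-well cytotoxicity counter screen of the Tox21 10K library in ME-180 cells. The readout is ATP-dependent luminescence after 5 h compound treatment. Data are normalised to DMSO and tetra n-octyl ammonium bromide controls.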

The nature of test [10]: qHTS assay to identify small molecule agonists of the AP-1 signaling pathway (AID 1159526; calls by dose curve).
The target in test [11] is Retinoic acid receptor RXR-alpha (Homo sapiens) (UniProt P19793). In words: qHTS assay to identify small molecule agonists of the RXR signaling pathway (AID 1159527; calls by dose curve; also: nearly all actives have a fitted effect of over 35% in size). In short, it runs like this: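 Agonist-mode beta-lactamase reporter assay: HEK 293T RXR-alpha-UAS-bla cells treated 16 hr at 37 C with compounds, 9-cis retinoic acid as positive control. LiveBLAzer FRET substrate, 405 nm excitation, 460/530 nm emission.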
Chain of Retinoic acid receptor RXR-alpha (Homo sapiens) (P19793 whole entry, looked up): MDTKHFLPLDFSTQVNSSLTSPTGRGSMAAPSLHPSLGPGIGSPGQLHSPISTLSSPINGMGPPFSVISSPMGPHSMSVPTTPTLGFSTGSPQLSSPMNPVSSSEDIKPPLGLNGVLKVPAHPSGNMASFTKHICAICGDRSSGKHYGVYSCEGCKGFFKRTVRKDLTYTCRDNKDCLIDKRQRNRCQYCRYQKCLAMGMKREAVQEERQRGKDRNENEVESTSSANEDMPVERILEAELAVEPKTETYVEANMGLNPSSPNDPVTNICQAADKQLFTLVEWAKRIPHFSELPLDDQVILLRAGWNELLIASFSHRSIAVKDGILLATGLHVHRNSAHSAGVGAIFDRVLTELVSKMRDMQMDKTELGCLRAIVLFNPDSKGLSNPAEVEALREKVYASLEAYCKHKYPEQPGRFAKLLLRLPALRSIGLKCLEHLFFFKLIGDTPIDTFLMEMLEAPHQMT

The nature of test [12]: qHTS assay to identify small molecule agonists of the RXR signaling pathway - cell viability counter screen (AID 1159529). In short, it runs like this:
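CellTiter-Glo luminescence gave viability in the wells also read for beta-lactamase. Cells (RXR-alpha-UAS-bla HEK 293T, 2% charcoal-stripped FBS medium) had 5 hr plating, then 16 hr compound exposure at 37 C; tetraoctyl ammonium bromide served as positive control.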

Test [13] is described as follows: qHTS assay to identify small molecule antagonists of the retinoid acid receptor (RAR) signaling pathway - cell viability counter screen (AID 1159551). Also: nearly all actives have a fitted effect of over 35% in size. In short, it runs like this:
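In this counter screen, the RARE-luciferase line C3RL4 was exposed for 6 h at 37 C and 5% CO2 to compounds with retinol at 1 uM final. Cellular ATP, read by luminescence, served as the viability measure.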

Test [14] in a line: qHTS assay to identify small molecule agonists of the retinoic acid receptor (RAR) signaling pathway (AID 1159553). In short, it runs like this: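 In this cell-based screen, 1,000 C3RL4 cells per well were cultured overnight, dosed with test chemicals in DMSO for 6 hr, and assessed for RARE luciferase luminescence.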
Test [15] is described as follows: qHTS assay to identify small molecule antagonists of the estrogen related receptor (ERR) signaling pathway - cell viability counter screen (AID 1224818). Also: series mostly up to about 46 µM. In short, it runs like this:
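Viability of ERR cells, CellTiter-Fluor fluorescence; 17.5 h compound exposure at 37 C, DMSO vehicle; 30 min reagent incubation at 37 C/5% CO2.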

Test [16] in a line: qHTS assay to identify small molecule antagonists of the estrogen related receptor signaling pathway with the pleiotropic PPARgamma coactivator (PGC) cell viability counter screen (AID 1224822; also: series mostly up to about 46 µM). The procedure, abridged: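 17.5 h compound treatment of PGC/ERR cells at 37 C; readout CellTiter-Fluor fluorescence; run alongside the PGC/ERR antagonist screen to flag cytotoxic compounds.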

For `CN/C(=C\[N+](=O)[O-])NCCSCc1csc(CN(C)C)n1`, the result in test [1], in test [2], in test [3], in test [4], in test [5] and in test [7] was inactive. Moreover, the call in test [9], in test [12] and in test [13] was inactive. Also, the Potency entry in test [6], in test [8], in [10] and in test [11] was “inactive” in each case.

In the case of `C=CC(=O)OCCC(=O)O`, the call in test [1], in [2], in test [3], in test [4], in test [5] and in test [7] was inactive. Besides, the molecule was classed as inactive in test [9], in [12] and in test [13]. Also, the Potency result in test [6], in [8], in test [10], in test [11] and in [14] was “inactive” each time.

Turning to `CCCCCCCC=O`, the call in test [1], in test [2], in test [3], in [4], in test [5] and in test [7] was inactive. Besides, the call in [9], in test [12] and in test [13] was inactive. In addition, the Potency entry in test [6], in test [8], in [10] and in test [11] was “inactive” each time.

With `O=[N+]([O-])c1ccc2nc[nH]c2c1`, the molecule was classed as inactive in test [1], in test [2], in test [3], in [4], in test [5] and in [7]. For the same molecule, the outcome in test [9], in test [12] and in [13] was inactive. Also, the Potency entry in test [6], in test [8], in test [10] and in test [11] was “inactive” each time.

In the case of `CCCCCCCCCCN`, the molecule was classed as inactive in test [1], in test [2], in test [3], in test [4], in [5] and in [7]. For the same molecule, the molecule was called inactive in test [9], in test [12] and in [13]. Also, the Potency result in test [6] is “inactive and 21.9 µM (active)”. For the same molecule, the Potency entry in test [8], in test [10], in test [11] and in test [14] was “inactive” in each case.

For the molecule `O=C(O)/C=C/C(=O)O`, the result in test [1], in [2], in test [3], in test [4], in test [5] and in test [7] was inactive. Also, the call in test [9], in test [12] and in test [13] was inactive. In addition, the Potency entry in test [6], in [8], in [10] and in test [11] was “inactive” each time.

For `OCc1ccccc1`, the outcome in test [1], in test [2], in test [3], in [4], in test [5] and in test [7] was inactive. Also, the result in test [9], in test [12] and in [13] was inactive. Also, the Potency result in test [6], in [8], in test [10], in test [11] and in test [14] was “inactive” throughout.

In the case of `CNC(=O)Oc1ccc2c(c1)[C@]1(C)CCN(C)[C@@H]1N2C`, the call in [1], in test [2], in test [3], in test [4], in [5] and in [7] was inactive. The result in [9], in test [12], in test [13], in [15] and in test [16] was inactive. For the same molecule, the Potency entry in [6], in test [8], in test [10] and in test [11] was “inactive” in each case.

In the case of `CCCCCCCO`, the molecule was classed as inactive in test [1], in test [2], in [3], in test [4], in test [5] and in [7]. Besides, the molecule was called inactive in [9], in [12] and in test [13]. For the same molecule, the Potency entry in test [6], in [8], in test [10], in test [11] and in test [14] was “inactive” throughout.

On to `CNC(=S)N(C)C`, for which the result in test [1], in [2], in test [3], in test [4], in test [5] and in test [7] was inactive. Also, the call in test [9], in test [12] and in test [13] was inactive. Moreover, the Potency result in test [6], in [8], in test [10], in [11] and in [14] was “inactive” throughout.
